Assay results as given in the supplement of paper PMC6089552.
Among all 3,200 compounds or so, about 300 (9.4%) showed activity. The sample as a whole holds a higher share of actives than the screen did.

System: A673/TR/shEF
Assay: cell viability (LOESS-normalised, relative to median of negative controls) (log2 ratio); higher = more viable cells (less compound effect), active = hit call of the paper (over 3 MAD below the median)
Settings: treatment time: 72 h
Outline: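 A673/TR/shEF Ewing sarcoma cells (1,500 per well, 384-well plates) were grown with or without doxycycline to induce EWS-FLI1 shRNA knockdown, starting 24 h before compounds. Library compounds at two or more concentrations, with DMSO controls, were added for three days. Cell viability was read by CellTiter-Glo luminescence on an Envision reader, then LOESS-corrected per plate, divided by the median of negative controls and log2-transformed. Hits were wells at least three median absolute deviations from the median of all screened wells.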

[1] = 0.25 µM, library screen: screen1, EWS-FLI1 expression: high (no doxycycline)
[2] = 0.25 µM, library screen: screen1, EWS-FLI1 expression: low (doxycycline-induced shRNA knockdown)
[3] = 2.5 µM, library screen: screen1, EWS-FLI1 expression: high (no doxycycline)
[4] = 2.5 µM, library screen: screen1, EWS-FLI1 expression: low (doxycycline-induced shRNA knockdown)
[5] = 0.25 µM, library screen: screen2, EWS-FLI1 expression: high (no doxycycline)
[6] = 0.25 µM, library screen: screen2, EWS-FLI1 expression: low (doxycycline-induced shRNA knockdown)
[7] = 2.5 µM, library screen: screen2, EWS-FLI1 expression: high (no doxycycline)
[8] = 2.5 µM, library screen: screen2, EWS-FLI1 expression: low (doxycycline-induced shRNA knockdown)

Measured: cell viability (log2)

Cc1ccccc1O
inactive: [1] 0.162 | [2] 0.0964 | [3] 0.189 | [4] 0.175

COC(C)(C)CCCC(C)C/C=C/C(C)=C/C(=O)OC(C)C (configuration not stated)
inactive: [1] -0.00169 | [2] 0.0238 | [3] 0.116 | [4] 0.0204

c1ccc2c(N3CCNCC3)cccc2c1
active: [7] -0.803 | [8] -0.746
inactive: [5] 0.144 | [6] -0.113

c1ccc2nc(N3CCNCC3)ccc2c1
inactive: [1] 0.0719 | [2] 0.0592 | [5] 0.196 | [6] 0.0365 | [3] 0.0383 | [4] 0.12 | [7] 0.14 | [8] 0.00635

COc1ccccc1N1CCNCC1
inactive: [1] 0.0547 | [2] 0.0205 | [5] 0.228 | [6] 0.0463 | [3] 0.105 | [4] 0.112 | [7] 0.201 | [8] 0.0929

C[C@]12Cc3cn4c(nc3C=C1CCC1C2CC[C@@]2(C)[C@H]1CC[C@@]2(O)C#N)nc1ccccc14 (some centres not stated)
inactive: [5] 0.119 | [6] 0.112 | [7] 0.295 | [8] 0.0843

Cc1[nH]c2ccccc2c1CN(C)C
inactive: [1] 0.0738 | [2] 0.0842 | [3] 0.116 | [4] 0.138

NC(C(=O)O)c1cc(=O)[nH]o1 (configuration not stated)
inactive: [5] 0.0457 | [6] -0.00138 | [7] 0.0296 | [8] 0.048

C=C1C([C@]2(C)C(CC(=O)OC)[C@@](C)(COC(C)=O)OC(=O)C[C@@H]2OC(C)=O)[C@@H](OC=O)[C@H](OC(=O)C(OC(C)=O)C(C)CC)[C@@]2(C)[C@H](c3ccoc3)CC(=O)C12O (some centres not stated)
inactive: [1] 0.0373 | [2] -0.0517 | [3] 0.0516 | [4] -0.0237

C/C(O)=C(\C#N)C(=O)Nc1cc(Br)ccc1Br
inactive: 0.025 µM, library screen: screen1, EWS-FLI1 expression: high (no doxycycline) 0.198 | 0.025 µM, library screen: screen1, EWS-FLI1 expression: low (doxycycline-induced shRNA knockdown) -0.0693 | [1] 0.124 | [2] -0.0251 | [5] 0.133 | [6] 0.0965 | [4] -0.0427 | [7] 0.0403 | [8] 0.0594 | 25 µM, library screen: screen1, EWS-FLI1 expression: low (doxycycline-induced shRNA knockdown) -0.00927
active: [3] -0.396 | 25 µM, library screen: screen1, EWS-FLI1 expression: high (no doxycycline) -0.451

COc1cc2ccc(=O)oc2c2ccoc12
inactive: [1] 0.222 | [2] 0.132 | [3] 0.248 | [4] 0.164

CCN(CC)C(=O)NC1C=C2c3cccc4[nH]cc(c34)CC2N(C)C1 (configuration not stated)
inactive: [5] 0.194 | [6] 0.105 | [7] 0.116 | [8] 0.101

O=[N+]([O-])c1ccc(O[C@@H]2O[C@H](CO)[C@@H](O)[C@H](O)[C@H]2F)c([N+](=O)[O-])c1
inactive: [5] 0.132 | [6] 0.00815 | [7] 0.0628 | [8] 0.111

COc1c2c(cc3c1OCO3)[C@]13C=C[C@H](OC)C[C@H]1N(C2)CC3O (some centres not stated)
inactive: [1] 0.0348 | [2] 0.0745 | [3] 0.0133 | [4] 0.0521

COP(=S)(OC)SCn1nnc2ccccc2c1=O
active: 8.3 µM, library screen: screen3, EWS-FLI1 expression: high (no doxycycline) -0.267 | 25 µM, library screen: screen3, EWS-FLI1 expression: high (no doxycycline) -0.422
inactive: 0.103 µM, library screen: screen3, EWS-FLI1 expression: high (no doxycycline) -0.0814 | 0.103 µM, library screen: screen3, EWS-FLI1 expression: low (doxycycline-induced shRNA knockdown) 0.0283 | [1] -0.0615 | [2] 0.0291 | 0.308 µM, library screen: screen3, EWS-FLI1 expression: high (no doxycycline) -0.0468 | 0.308 µM, library screen: screen3, EWS-FLI1 expression: low (doxycycline-induced shRNA knockdown) 0.0348 | 0.926 µM, library screen: screen3, EWS-FLI1 expression: high (no doxycycline) -0.0952 | 0.926 µM, library screen: screen3, EWS-FLI1 expression: low (doxycycline-induced shRNA knockdown) 0.162 | [3] 0.00869 | [4] 0.101 | 2.8 µM, library screen: screen3, EWS-FLI1 expression: high (no doxycycline) -0.136 | 2.8 µM, library screen: screen3, EWS-FLI1 expression: low (doxycycline-induced shRNA knockdown) 0.125 | 8.3 µM, library screen: screen3, EWS-FLI1 expression: low (doxycycline-induced shRNA knockdown) 0.196 | 25 µM, library screen: screen3, EWS-FLI1 expression: low (doxycycline-induced shRNA knockdown) 0.00265

CNC(=O)CSP(=S)(OC)OC
inactive: [1] 0.102 | [2] 0.0684 | [3] 0.15 | [4] 0.0982

CCCN1CCc2cccc3c2[C@H]1Cc1ccc(O)c(O)c1-3
inactive: [5] 0.161 | [6] 0.0862 | [7] 0.178 | [8] 0.107

CC(C)=CCOc1c2occc2cc2ccc(=O)oc12
inactive: [1] 0.059 | [2] 0.0156 | [3] 0.0916 | [4] -0.0403

Clc1ccc(C(c2ccc(Cl)cc2)C(Cl)(Cl)Cl)cc1
inactive: [1] 0.0479 | [2] 0.0234 | [3] 0.0726 | [4] 0.147

CN(C)C(=S)SSC(=S)N(C)C
active: [1] -2.91 | [2] -2.1 | [3] -2.99 | [4] -2.02

C[C@]12CC[C@@H](O)C[C@@H]1CC[C@@H]1[C@@H]2CC[C@]2(C)[C@@H](O)CC[C@@H]12
inactive: [5] 0.0177 | [6] 0.137 | [7] 0.141 | [8] 0.0662
